Screening results from PubChem BioAssay.
hgDAF12 agonist – agonists of H. glycines DAF-12 nuclear receptor. HEK293 GAL4-hgDAF12 UAS-luciferase reporter, agonist luminescence; normalized to butyrate control. activation, % at 6.8 µM. 1.8% of 370,000 active. AID 687014;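 active means activation above a cutoff set at the mean of all screened compounds plus 3 SD, cut at about 10% in these data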;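 further: 0% = DMSO wells and 100% = sodium butyrate wells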
DAX1 inh-1 – inhibitors of human orphan nuclear receptor DAX1 (NR0B1). P51843. HEK293 Gal4-DAX1 luciferase reporter, luminescence. inhibition, % at 6.75 µM. 0.99% of 340,000 active. AID 504766;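 active means inhibition above the mean over all tested compounds plus 3 SD, cut at about 4.2% in these data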;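 further: 0% = DAX1-transfected cells with DMSO and 100% = empty-vector control cells with DMSO; inhibition shows as a rise in luminescence from relieved DAX1 repression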
Target sequence (P51843 207-470 limits assumed): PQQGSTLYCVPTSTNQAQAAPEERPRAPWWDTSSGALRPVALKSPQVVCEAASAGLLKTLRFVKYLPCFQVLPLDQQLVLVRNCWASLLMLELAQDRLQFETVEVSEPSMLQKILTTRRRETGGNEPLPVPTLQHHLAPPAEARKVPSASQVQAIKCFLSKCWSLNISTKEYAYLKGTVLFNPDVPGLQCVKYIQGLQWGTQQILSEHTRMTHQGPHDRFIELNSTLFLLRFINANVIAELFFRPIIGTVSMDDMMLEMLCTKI
hcDAF12 agonist – activators of H. contortus DAF-12 nuclear receptor | 1.4% of 370,000 active | activation, % at 6.8 µM | HEK293 hcDAF-12 lit1-tk-luc reporter, luminescence; 0% DMSO, 100% Δ7-dafachronic acid;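 active means activation above the mean of all tested compounds plus 3 SD, cut at about 5.5% in these data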;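 further: 100% = response to 3 µM Δ7-dafachronic acid high control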
ssDAF-12 act – S. stercoralis DAF-12 activation, primary screen | HEK293 ssDAF-12/GRIP1 lit1-tk-luc reporter, luminescence; % of 3 µM dafachronic acid response | AID 652126 | 1% of 370,000 active | activation, % at 6.8 µM;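 active means activation above the mean over all tested compounds plus 3 SD, cut at about 0.9% in these data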;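 further: 0% = DMSO-only wells and 100% = 3 µM delta7-dafachronic acid wells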
DAX1 inh-2 – blocks DAX1 repression of SF-1 activated StAR promoter; AID 652010; inhibition, % at 6.8 µM; HEK293T StAR-luciferase reporter, SF-1/DAX-1 repression relief; 1.1% of 370,000 active;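 active means inhibition above the mean over all tested compounds plus 3 SD, cut at about 3.6% in these data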;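 further: 0% = DAX-1 cells with DMSO and 100% = cells lacking DAX-1 with DMSO; higher inhibition means more luminescence from relief of DAX-1 repression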
SMARCA2 activ – increases SMARCA2 function in MMTV reporter cells | activation, % at 9.1 µM | 1% of 370,000 active | MG213 cells, MMTV-luciferase reporter, dexamethasone, overnight; in the data active means activation above about 7.8%;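 further: 0% = vehicle wells and 100% = reference activator wells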
SMARCA2 conf – SMARCA2 activation, confirmation screen | shares compounds with SMARCA2 activ | MG213 cells, MMTV-luciferase with dexamethasone, luminescence, overnight; MG213 cells expressing E1A, Rb sequestered; DMSO wells 0%, reference activator 100% | activation, % at 9.1 µM | 30% of 3,500 active;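 active means activation above its plate's cutoff, the mean activation of tested wells plus 3 SD, cut at about 7.9% in these data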
GAL4-VP16 Luc – counter-screen for SMARCA2 activators: GAL4-VP16 luciferase reporter activation; activation, % at 9.1 µM; 41% of 3,500 active; shares compounds with SMARCA2 activ; HEK293 GAL4-VP16 pG5luc reporter, luciferase luminescence; scaled: DMSO wells 0%, SAHA wells 100%;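 active means activation above the solvent-only control well mean plus 3 SD, averaged across control plates, cut at about 5.2% in these data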
Starred values were filed as active, the others as inactive; / = not tested or not shown. Most compounds without a hit are left out; they make up all but 4.8% or so of the library.

SMILES | hgDAF12 agonist | DAX1 inh-1 | hcDAF12 agonist | ssDAF-12 act | DAX1 inh-2 | SMARCA2 activ | SMARCA2 conf | GAL4-VP16 Luc
COc1cccc(NC(=O)Nc2ccc3nc(C)c(C)nc3c2)c1 | 2 | 1 | -2 | -1 | -1 | -2 | / | /
CCn1cnc2sc(C(=O)Oc3cccc(C)c3)c(C)c2c1=O | 0 | 2 | -2 | -1 | 0 | 11* | 7 | 4
Nc1c(C(=O)OCC(=O)Nc2ccccc2Br)[nH]c(=O)[nH]c1=O | 2 | 1 | -1 | -1 | 0 | -1 | / | /
CC(C)CN1C(=O)C[C@@]2(C(=O)N(C)c3ccc(NC(=O)C(C)(C)C)cc32)C1c1ccccc1 (some centres not stated) | 1 | / | 0 | -1 | 1 | -4 | / | /
CCN(CCC(=O)Nc1cc(OC)ccc1OC)Cc1ccccc1 | 0 | / | -1 | -1 | 0 | -3 | / | /
Cn1c2ccc(F)cc2c2nnc(SCCN3CCOCC3)nc21 | 2 | 2 | 6 | 1.1* | 1 | 13* | 3 | 2
COc1ccccc1/C=C/c1nc2ccccc2c(=O)o1 | 10 | 2 | 4 | 1 | 3 | 10* | 5 | 12*
CCCCCOC(=O)NCC(O)c1ccccc1 (configuration not stated) | 9 | 1 | 2 | 0 | 1 | 13* | 8 | 11*
CC(Sc1nncn1C)C(=O)Nc1ccc(S(N)(=O)=O)cc1 (configuration not stated) | -1 | 2 | 0 | -1 | 0 | -2 | / | /
Cc1cccc(NC(=O)CN2C(=O)N/C(=C/c3cc(C)n(-c4ccncc4)c3C)C2=O)c1 | 0 | 0 | -3 | -1 | -1 | -1 | / | /
CC(C)C[C@H]1COc2c(Cl)cccc2S(=O)(=O)N1Cc1ccc(F)cc1F | 4 | / | 2 | -1 | -1 | 5 | / | /
CC(=O)N1CCN(c2ccc(NC(=S)NC(=O)c3ccccc3)cc2)CC1 | -3 | 0 | 4 | 0 | 0 | -3 | / | /
Cn1ccc(NC(=O)c2ccc(Cl)cc2Cl)n1 | 7 | 1 | -1 | -1 | 3.9* | 8.6* | 5 | 10*
N#C/C(=C\C=C\c1ccccc1)c1nc(-c2ccc3c(c2)OCO3)cs1 | -1 | 0 | -1 | -1 | 0 | 9.8* | 1 | -1
COC(=O)c1cc(-c2ccc(C)c(C)c2)c(=O)n2c1CCC2 | -1 | / | 0 | -2 | -1 | -1 | / | /
COc1ccc(NC2c3ccccc3C(=O)N2c2ccccn2)cc1Cl (configuration not stated) | 1 | 0 | 2 | -1 | 1 | 8.2* | 2 | 1
CS(=O)(=O)c1ccc(-c2cccc(NC(=O)c3ccc(Br)o3)c2)nn1 | -2 | -1 | -1 | 0 | -2 | -1 | / | /
CC(C)C[C@H]1COc2cccc(F)c2S(=O)(=O)N1Cc1cn(Cc2ccc(C(F)(F)F)cc2)nn1 | 2 | / | -3 | -1 | -1 | -3 | / | /
CCc1ccc(C(=O)CN2C(=O)NC(C)(c3ccc(C)cc3)C2=O)cc1 (configuration not stated) | 2 | 2 | -2 | 0 | 0 | 9.1* | 6 | 0
CCOC(=O)/C=C1\CC(C(=O)OCC)Oc2c(OC)cccc21 (configuration not stated) | -2 | 0 | 0 | -1 | 0 | 9.6* | -3 | 1
Cc1ccc(C(=O)Nc2ccc(NC(=O)c3cccs3)cc2)cc1[N+](=O)[O-] | -2 | 0 | -1 | -2 | 0 | 9.0* | 4 | 1
Cn1sc2ccccc2c1=O | -2 | 0 | -1 | -1 | 0 | 13* | 16* | 2
Cc1ccccc1CNC(=O)C1C2C=CC3(CN(Cc4ccccc4)C(=O)C13)O2 (configuration not stated) | 1 | / | 1 | -1 | 0 | -6 | / | /
COC(=O)C[C@@H]1C[C@H]2c3cc(NC(=O)CC4CC4)ccc3O[C@H]2[C@@H](CO)O1 | -1 | 2 | -1 | -1 | 1 | -5 | / | /
COc1ccc(-n2c(SCC(=O)Nc3ccc4c(c3)OCCO4)nnc2-c2ccccc2)cc1 | -2 | / | -1 | -1 | -1 | -3 | / | /
SMILES | hgDAF12 agonist | DAX1 inh-1 | hcDAF12 agonist | ssDAF-12 act | DAX1 inh-2 | SMARCA2 activ | SMARCA2 conf | GAL4-VP16 Luc
Cc1ccc(-c2ccc(CCC(=O)O)n2NC(N)=S)cc1 | -3 | 0 | 0 | -1 | 0 | 8.4* | -1 | 1
CCOC(=O)c1[nH]c2cc(OC)c(OC)cc2c1NC(=O)c1nonc1C | 4 | 0 | 0 | -2 | -1 | 9.9* | -2 | -2
CC1(C)CC(=O)C(N=Nc2ccc(Br)cc2)=C(O)C1 | 1 | / | 0 | -1 | 0 | 8.3* | 11* | 4
COc1ccc(-c2nc(-c3ccc(O)cc3O)cs2)cc1OC | 12* | 0 | 0 | -2 | 2 | 8.8* | 18* | 12*
Cc1oncc1C(=O)Nc1ccc2ccccc2c1 | 9 | 0 | 3 | 0 | 3.8* | 9.1* | 9.3* | 5
C[C@H]1COc2cc(Br)ccc2S(=O)(=O)N1Cc1cn(CC2CCCCC2)nn1 | 3 | / | -1 | -1 | 0 | -3 | / | /
COC(=O)/C(C#N)=C1/C=Cc2ccccc2N1 | 10 | 3 | 5.9* | -1 | 1 | 8.9* | 5 | 8.3*
Cc1ccc(NC(=O)C2CCCN2S(=O)(=O)c2cccnc2)cc1C (configuration not stated) | -2 | / | -3 | -2 | -1 | -4 | / | /
CC(=O)c1ccc(NC(=O)c2cccc(NC(=O)c3ccccc3)c2)cc1 | 1 | 0 | -2 | -2 | 0 | 3 | / | /
COc1cccc(CNC(=O)[C@@H]2CCCN2C(=O)[C@@H]2CCCN2S(=O)(=O)c2ccc(OC)c(C)c2)c1 | 0 | / | -1 | 0 | 0 | 9.1* | 1 | 1
CCCOc1ccc(-c2cnc(N)s2)cc1 | 8 | 0 | 0 | -1 | 3 | 13* | 7 | 10*
COC(=O)N1C[C@H](OC)[C@H]2C[C@@H]1c1ccccc1O2 | 0 | / | -2 | -1 | 1 | 0 | / | /
C[C@H]1[C@@H](OC(=O)NCCc2c[nH]c3ccccc23)CC[C@@]23CCCN2C(=O)CCC[C@@H]13 | -4 | / | -1 | -2 | / | / | / | /
N#Cc1c2n(c3c(=S)nc[nH]c13)CCCCC2 | -2 | 0 | 0 | -2 | 0 | 0 | / | /
